Assay outcomes as filed in PubChem BioAssay.
Most compounds without a hit are left out; they make up all but 3.5% or so of the library.
TEAD-YAP inh = TEAD-YAP interaction inhibition. 640,000 tested, 1.4% active. HEK-TIYL cells, TEAD-Gal4/YAP UAS-luciferase luminescence. inhibition, % at 9.12 µM; in the data active = inhibition above about 32%;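 also: 0% = median of test compound wells and 100% = reference inhibitor wells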
MITF primary = inhibitors of human MITF; inhibition, % at 2.6 µM; AlphaScreen MITF homodimerization, bead proximity signal; 650,000 tested, 0.91% active; O75030; in the data active = inhibition above about 50%;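 also: 0% = vehicle wells with protein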
GPR151 activ = activators of human GPR151; Q8TDV0; PathHunter beta-arrestin GPR151 cells, luminescence; activation, % at 11.2 µM; 650,000 tested, 1% active; AID 1508602; in the data active = activation above about 4.9%;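 also: 0% = median of compound wells and 100% = cells with positive control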
FBW7 act = activators of human E3 ligase FBW7. Q969H0. normalized activity (activation), % at 26.1 µM. AlphaScreen FBW7–phospho-cyclin E peptide binding, activator screen. 650,000 tested, 0.13% active; in the data active = normalized activity above about 1.9%;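 also: purified mutant Fbw7 with reduced substrate affinity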
Target sequence (Q969H0 whole entry, looked up): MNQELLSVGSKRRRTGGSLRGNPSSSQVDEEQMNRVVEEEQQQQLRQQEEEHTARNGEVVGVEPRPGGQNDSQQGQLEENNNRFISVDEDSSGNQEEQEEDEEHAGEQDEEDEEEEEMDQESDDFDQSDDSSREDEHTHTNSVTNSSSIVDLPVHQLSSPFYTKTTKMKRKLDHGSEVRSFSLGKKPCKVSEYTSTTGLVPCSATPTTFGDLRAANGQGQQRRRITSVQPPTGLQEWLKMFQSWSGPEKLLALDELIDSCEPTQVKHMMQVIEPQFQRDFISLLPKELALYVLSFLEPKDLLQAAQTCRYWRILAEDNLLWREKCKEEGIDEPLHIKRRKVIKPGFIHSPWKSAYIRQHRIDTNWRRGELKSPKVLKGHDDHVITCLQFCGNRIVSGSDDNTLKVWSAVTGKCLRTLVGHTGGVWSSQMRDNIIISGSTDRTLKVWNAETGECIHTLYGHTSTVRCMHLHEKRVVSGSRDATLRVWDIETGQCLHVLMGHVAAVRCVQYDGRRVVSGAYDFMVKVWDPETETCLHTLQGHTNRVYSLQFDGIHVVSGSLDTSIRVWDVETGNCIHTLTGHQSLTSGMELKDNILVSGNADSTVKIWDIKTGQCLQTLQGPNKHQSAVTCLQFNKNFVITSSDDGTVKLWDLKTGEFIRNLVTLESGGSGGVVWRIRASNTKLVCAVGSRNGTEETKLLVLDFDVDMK
GPR151 confirm = human GPR151 activation, confirmation screen; shares compounds with GPR151 activ; GPR151 PathHunter beta-arrestin cells, luminescence, 90 min; % of EA-reagent control over plate median; activation, % at 11.2 µM; 6,700 tested, under 10 active;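 active = mean percent activation across replicates above the confirmation screen cutoff of 4.91%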
GPR119 counter = counter-screen for GPR151 activators: effect on human GPR119; 6,700 tested, 0.3% active; activation, % at 11.2 µM; GPR119 PathHunter beta-arrestin cells, luminescence, 90 min; 0 = compound-well median, 100 = enzyme-acceptor control; shares compounds with GPR151 activ; AID 1508611;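 active = mean percent activation in the counterscreen above 29.09%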;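 also: counterscreen on off-target GPR119 to flag nonselective hits from the GPR151 activator screen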
* = called active by the depositor; . = not tested or not shown; ! = not active in a repeat.

SMILES	TEAD-YAP inh	MITF primary	GPR151 activ	FBW7 act	GPR151 confirm	GPR119 counter
CCSc1ccccc1C(=O)NC(C)c1ccccc1 (stereo not given)	-5.3	1.5	5.5*	0.0	0.4	3.1
O=C(C1CCCO1)N(c1ccc(Cl)cc1)C1C=CS(=O)(=O)C1 (stereo not given)	-9.4	9.9	9.6*	0.0	0.5	1.5
CCOC(=O)c1c(NC(C)=O)sc(C)c1CC	6.8	7.7	1.2	0.0	.	.
Cc1ccc(N2C(=O)C3C4CC(=O)C(c5ccccc54)C3C2=O)cc1 (stereo not given)	5.1	-3.4	0.8	-0.2	.	.
CCOc1cc(C(NC(C)=O)NC(C)=O)ccc1OC	2.9	-2.0	2.0	-0.1	.	.
COc1ccc(C(=O)NCCS(=O)(=O)NCCCOC(C)C)cc1	-2.3	3.4	5.2*	0.1	-1.8	-15.5
Cc1ccc(S(=O)(=O)NC(C)C(=O)Nc2ccc(C(F)(F)F)cc2)cc1 (stereo not given)	6.7	-16.9	0.3	-0.1	.	.
O=C(O)CN(CCN(CC(=O)O)CC(=O)O)CCN(CC(=O)O)CC(=O)O	5.8	40.6	8.1*!	-0.1	0.5	9.7
COc1ccccc1NS(=O)(=O)c1ccc(CN2C(=O)c3cccnc3C2=O)cc1	11.3	10.9	7.3*	0.2	0.1	-3.9
CCCC(=O)N1c2cc(C)c(C)cc2C2=C(SC(C(=O)OC)=C(C(=O)OC)C23SC(C(=O)OC)=C(C(=O)OC)S3)C1(C)C	0.9	1.2	0.9	-0.1	.	.
Cc1nc2c3ccccc3nc(SCc3ccccc3F)n2n1	-2.9	4.8	0.3	0.0	.	.
CCOC(=O)c1cccc(NC(=O)c2ccccc2OCC)c1	-3.8	8.5	5.5*	0.2	-0.3	-4.8
NC(=O)c1ccc(NC(=O)CN2CCN(c3ccc(F)cc3)CC2)cc1	10.1	3.1	1.1	0.0	.	.
Cc1cc(C(=O)NCCCOc2cccc(CN(C)C3CCCCC3)c2)n(C)n1	9.5	3.9	1.0	0.0	.	.
O=[N+]([O-])c1ccccc1CN1CCCC1	-8.2	13.6	0.6	0.0	.	.
O=C(NCCCO)C1CCN(S(=O)(=O)c2ccc(Cl)cc2)CC1	-1.0	-2.4	-0.7	0.7	.	.
CC(=O)c1nn(-c2ccc([N+](=O)[O-])cc2)cc1C(=O)c1cccs1	-0.8	13.3	-0.6	0.1	.	.
COc1ccc([N+](=O)[O-])cc1NC(C)C	8.1	-0.8	5.0*	-0.1	-0.1	-2.6
COc1ccc(CNc2ccc3ncc(-c4cccc(/C=C/C(=O)O)c4)n3n2)cc1	-16.3	10.6	-0.4	0.4	.	.
COc1ccc(-c2nc3n(n2)C(c2cccc(C)c2)C2=C(CCCC2=O)N3)cc1OC (stereo not given)	4.4	5.7	2.3	-0.1	.	.
CCCCC(=O)Nc1nnc(S(=O)(=O)N(CC)c2ccc(Cl)cc2)s1	6.4	-6.4	5.7*	-0.1	1.1	3.2
COc1ccc2oc(-c3ccccc3)c(C(=O)Nc3nccs3)c2c1	3.9	-11.5	6.2*	0.0	-0.1	-6.9
Cc1ccc(S(=O)(=O)NCC2(c3cccs3)CCOCC2)c(C)c1	-1.4	4.4	7.3*	0.3	1.4	-6.2
CCOc1ccc(NC(=O)c2c(O)c3c([nH]c2=O)CCCC3)cc1	12.3	-7.9	0.5	0.1	.	.
COc1ccc2oc(-c3ccccc3)c(C(=O)O)c2c1	9.7	11.3	-1.9	0.3	.	.
SMILES	TEAD-YAP inh	MITF primary	GPR151 activ	FBW7 act	GPR151 confirm	GPR119 counter
CCN(CC)CCCNC(=O)c1nn(-c2ccc(OC)cc2)c(=O)c2ccccc12	10.2	5.7	0.8	0.5	.	.
COc1cc2[nH]c(=S)n(C3CC(C)(C)NC(C)(C)C3)c(=O)c2cc1OC	-1.8	11.1	7.2*	-0.1	-0.2	9.5
O=C1CCCN1c1ccc(NS(=O)(=O)c2ccc(F)cc2)cc1	31.2	9.0	-0.8	0.0	.	.
Cc1ccc(C(=O)NCC(=O)OCc2ccccc2Br)cc1	7.9	4.0	-0.5	0.2	.	.
CCOCCCNC(=O)c1cnn2c(C)c(Cc3ccccc3Br)c(C)nc12	-4.0	19.3	6.0*	0.1	-0.5	-12.7
N#CCCn1ncc2c1/C(=C/c1ccccc1)CC2	3.1	13.6	3.1	0.2	.	.
CCN(CC)CCOC(=O)c1ccc(N2Cc3ccccc3C2=N)cc1	-14.6	9.7	-1.2	0.7	.	.
Cc1cccc(CC(Cc2nc3ccccc3[nH]2)c2nc3ccccc3[nH]2)c1 (stereo not given)	11.6	6.0	5.6*	-0.2	-0.3	-11.1
